Experimental data taken from PubChem BioAssay (NCI).
“And” between values parts separate entries of the source, which are not always exact repeats. Equal entries are not always repeated. This is part of a sample that, as a whole, favours compounds with a hit. Of some 79,000 tested, about 15% had one in any assay. Where a structure was tested more than once in an assay, its records may differ in their call. The source made the active and inactive calls. Cut-off read from the data, not from the text of the source: active = growth inhibition above about 70%; inactive = the rest.

Experiments:
[1] = NCI Yeast Anticancer Drug Screen. Data for the rad52 strain (AID 147);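 note: 0% = growth of vehicle-treated control cultures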; settings: S. cerevisiae rad52 mutant growth inhibition, stronger effect = higher value
How it was run: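 Inhibition of yeast growth, referenced to vehicle controls, was the measured output for a strain with defective DNA damage repair.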

[2] = NCI Yeast Anticancer Drug Screen. Data for the wt1 strain (AID 149);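 note: 0% = growth of vehicle-treated wt1 cultures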; settings: S. cerevisiae wt1 strain (SPY 50644) growth inhibition, stronger effect = higher value
How it was run: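 Yeast wt1 strain exposed to compounds; growth inhibition measured relative to vehicle-treated controls.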

[3] = NCI Yeast Anticancer Drug Screen. Data for the rad50EPP+ strain (AID 151);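 note: 0% = growth of vehicle-treated control cultures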; settings: S. cerevisiae rad50 mutant strain, stronger effect = higher value
How it was run: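 Genetically defined yeast (rad50EPP+, DNA damage repair alteration) is grown with compound, and inhibition of growth is expressed relative to vehicle-treated controls.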

[4] = NCI Yeast Anticancer Drug Screen. Data for the mgt1 strain (AID 153); settings: S. cerevisiae mgt1 mutant growth inhibition, stronger effect = higher value
How it was run: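 In the mgt1 strain, test compounds were added and growth inhibition was determined relative to vehicle-treated controls.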

[5] = NCI Yeast Anticancer Drug Screen. Data for the rad50 strain (AID 155);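 note: 0% = growth of vehicle-only cultures of the same strain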; settings: S. cerevisiae rad50 strain growth inhibition, stronger effect = higher value
How it was run: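 Yeast carrying a defined DNA repair defect were exposed to test compounds, and growth was compared with vehicle-treated controls to give percent inhibition.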

[6] = NCI Yeast Anticancer Drug Screen. Data for the mec2-1 strain (AID 157); settings: S. cerevisiae mec2-1 strain, stronger effect = higher value
How it was run: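 Each compound was tested on mec2-1 yeast, a strain altered in DNA damage repair or cell cycle control. Growth inhibition is reported relative to vehicle.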

[7] = NCI Yeast Anticancer Drug Screen. Data for the rad14 strain (AID 159);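 note: 0% = growth of vehicle-treated control cultures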; settings: S. cerevisiae rad14 strain growth inhibition, stronger effect = higher value
How it was run: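 Yeast cells carrying a defined DNA-repair defect were exposed to compounds, and growth inhibition was calculated relative to vehicle-treated control cultures.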

[8] = NCI Yeast Anticancer Drug Screen. Data for the sgs1 mgt1 strain (AID 161);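 note: 0% = growth of cultures given vehicle only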; settings: S. cerevisiae sgs1 mgt1 strain, stronger effect = higher value
How it was run: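 Mutant yeast exposed to compound; growth scored against vehicle-only wells.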

[9] = NCI Yeast Anticancer Drug Screen. Data for the CLN2oe strain (AID 163);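 note: 0% = growth of vehicle-only control cultures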; settings: S. cerevisiae CLN2oe strain, stronger effect = higher value
How it was run: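 First, the altered yeast strain was treated with each compound; second, its growth was measured; finally, inhibition was derived by comparison with vehicle controls.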

[10] = NCI Yeast Anticancer Drug Screen. Data for the cln2 rad14 strain (AID 165);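 note: 0% = growth equal to vehicle treated cultures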; settings: S. cerevisiae cln2 rad14 strain, stronger effect = higher value
How it was run: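 Test compounds were added to cln2 rad14 yeast cultures; inhibition of growth was then determined by comparison with vehicle treatment.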

[11] = NCI Yeast Anticancer Drug Screen. Data for the bub3 strain (AID 167); settings: S. cerevisiae bub3 mutant strain, stronger effect = higher value
How it was run: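 Compounds were applied to a genetically altered yeast strain carrying a cell-cycle control defect. Growth inhibition was scored against vehicle-treated controls.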

[12] = NCI Yeast Anticancer Drug Screen. Data for the wt2 strain (AID 169);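 note: 0% = growth of vehicle-treated yeast cultures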; settings: S. cerevisiae wt2 strain growth inhibition, stronger effect = higher value
How it was run: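 The panel's yeast strains carry defined changes in DNA repair or cell cycle genes. Each strain is grown with compound, and growth loss is scored relative to vehicle.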

[13] = NCI Yeast Anticancer Drug Screen. Data for the mlh1 strain (AID 171);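 note: 0% = growth of vehicle-treated control cultures of the same strain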; settings: S. cerevisiae mlh1 strain growth inhibition, stronger effect = higher value
How it was run: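 Inhibition values reflect reduced yeast growth in the presence of compound, referenced to vehicle controls, using a strain chosen for its alteration in DNA repair or cell cycle control.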

[14] = NCI Yeast Anticancer Drug Screen. Data for the sgs1 strain (AID 173);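 note: 0% = growth of vehicle-only control cultures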; settings: S. cerevisiae sgs1 mutant, stronger effect = higher value
How it was run: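 Vehicle-treated cultures served as reference for growth inhibition of a yeast strain altered in DNA damage repair or cell cycle control after compound exposure.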

[15] = NCI Yeast Anticancer Drug Screen. Data for the mlh1 rad18 strain (AID 175); settings: S. cerevisiae mlh1 rad18 strain growth inhibition, stronger effect = higher value
How it was run: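 Inhibition values reflect reduced growth of mutant yeast versus vehicle-treated controls following compound exposure; the mutations affect DNA damage repair.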

[16] = NCI Yeast Anticancer Drug Screen. Data for the rad18 strain (AID 177); settings: S. cerevisiae rad18 mutant growth inhibition, stronger effect = higher value
How it was run: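 Steps: expose repair-mutant yeast to compound; measure growth; express as inhibition relative to vehicle control.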

[17] = at 5.0 µM (retest, dose inferred, filed as 0.5)
[18] = at 50.0 µM (retest, dose inferred, filed as 5.0)

## Nc1ccn(C2OC(COP(=O)(O)O)C(O)C2O)c(=O)n1 (stereo not drawn)
[1]; at 1.2 µM
  growth inhibition: -1% (inactive)
[1]; at 3.7 µM
  growth inhibition: 0% (inactive)
[1]; at 11.0 µM
  growth inhibition: 3% (inactive)
[1]; at 33.0 µM
  growth inhibition: 5% (inactive)
[1]; at 100.0 µM
  growth inhibition: 6% (inactive)
[2]; at 1.2 µM
  growth inhibition: -11% (inactive)
[2]; at 3.7 µM
  growth inhibition: 1% (inactive)
[2]; at 11.0 µM
  growth inhibition: 2% (inactive)
[2]; at 33.0 µM
  growth inhibition: 0% (inactive)
[2]; at 100.0 µM
  growth inhibition: 1% (inactive)
[3]; at 1.2 µM
  growth inhibition: -5% (inactive)
[3]; at 3.7 µM
  growth inhibition: -2% (inactive)
[3]; at 11.0 µM
  growth inhibition: 8% (inactive)
[3]; at 33.0 µM
  growth inhibition: 37% (inactive)
[3]; at 100.0 µM
  growth inhibition: 72% (active)
[4]; at 1.2 µM
  growth inhibition: 2% (inactive)
[4]; at 3.7 µM
  growth inhibition: 4% (inactive)
[4]; at 11.0 µM
  growth inhibition: 2% (inactive)
[4]; at 33.0 µM
  growth inhibition: 3% (inactive)
[4]; at 100.0 µM
  growth inhibition: 14% (inactive)
[5]; at 1.2 µM
  growth inhibition: 0% (inactive)
[5]; at 3.7 µM
  growth inhibition: 9% (inactive)
[5]; [17]
  growth inhibition: 38% (inactive)
[5]; at 11.0 µM
  growth inhibition: 11% (inactive)
[5]; at 33.0 µM
  growth inhibition: 33% (inactive)
[5]; [18]
  growth inhibition: 42% (inactive)
[5]; at 50.0 µM
  growth inhibition: 78.3% (active) and -3% (inactive)
[5]; at 100.0 µM
  growth inhibition: 52% (inactive)
[6]; at 1.2 µM
  growth inhibition: 0% (inactive)
[6]; at 3.7 µM
  growth inhibition: 5% (inactive)
[6]; [17]
  growth inhibition: 3% (inactive)
[6]; at 11.0 µM
  growth inhibition: 8% (inactive)
[6]; at 33.0 µM
  growth inhibition: 11% (inactive)
[6]; [18]
  growth inhibition: 19% (inactive)
[6]; at 50.0 µM
  growth inhibition: -9.35% (inactive) and -12.8% (inactive)
[6]; at 100.0 µM
  growth inhibition: -3% (inactive)
[7]; at 1.2 µM
  growth inhibition: -1% (inactive)
[7]; at 3.7 µM
  growth inhibition: 6% (inactive)
[7]; at 11.0 µM
  growth inhibition: 4% (inactive)
[7]; at 33.0 µM
  growth inhibition: 5% (inactive)
[7]; at 100.0 µM
  growth inhibition: 7% (inactive)
[8]; [17]
  growth inhibition: 47% (inactive)
[8]; [18]
  growth inhibition: 75% (active)
[8]; at 50.0 µM
  growth inhibition: 87.4% (active) and 16.2% (inactive)
[9]; at 1.2 µM
  growth inhibition: -4% (inactive)
[9]; at 3.7 µM
  growth inhibition: -2% (inactive)
[9]; at 11.0 µM
  growth inhibition: -6% (inactive)
[9]; at 33.0 µM
  growth inhibition: -15% (inactive)
[9]; at 100.0 µM
  growth inhibition: -5% (inactive)
[10]; [17]
  growth inhibition: -4% (inactive)
[10]; [18]
  growth inhibition: -10% (inactive)
[10]; at 50.0 µM
  growth inhibition: -40.1% (inactive) and -51.6% (inactive)
[11]; at 1.2 µM
  growth inhibition: -2% (inactive)
[11]; at 3.7 µM
  growth inhibition: -6% (inactive)
[11]; [17]
  growth inhibition: -5% (inactive)
[11]; at 11.0 µM
  growth inhibition: -5% (inactive)
[11]; at 33.0 µM
  growth inhibition: -12% (inactive)
[11]; [18]
  growth inhibition: -4% (inactive)
[11]; at 50.0 µM
  growth inhibition: -32.9% (inactive) and 0.5% (inactive)
[11]; at 100.0 µM
  growth inhibition: -10% (inactive)
[12]; at 1.2 µM
  growth inhibition: -1% (inactive)
[12]; at 3.7 µM
  growth inhibition: -1% (inactive)
[12]; at 11.0 µM
  growth inhibition: -1% (inactive)
[12]; at 33.0 µM
  growth inhibition: 1% (inactive)
[12]; at 100.0 µM
  growth inhibition: 12% (inactive)
[13]; at 1.2 µM
  growth inhibition: 1% (inactive)
[13]; at 3.7 µM
  growth inhibition: 8% (inactive)
[13]; at 11.0 µM
  growth inhibition: 0% (inactive)
[13]; at 33.0 µM
  growth inhibition: 7% (inactive)
[13]; at 100.0 µM
  growth inhibition: 26% (inactive)
[14]; at 1.2 µM
  growth inhibition: 21% (inactive)
[14]; at 3.7 µM
  growth inhibition: 43% (inactive)
[14]; at 11.0 µM
  growth inhibition: 68% (inactive)
[14]; at 33.0 µM
  growth inhibition: 82% (active)
[14]; at 100.0 µM
  growth inhibition: 86% (active)
[15]; [17]
  growth inhibition: 13% (inactive)
[15]; [18]
  growth inhibition: -5% (inactive)
[15]; at 50.0 µM
  growth inhibition: 21.4% (inactive) and -23.4% (inactive)
[16]; at 1.2 µM
  growth inhibition: -1% (inactive)
[16]; at 3.7 µM
  growth inhibition: -4% (inactive)
[16]; at 11.0 µM
  growth inhibition: -8% (inactive)
[16]; at 33.0 µM
  growth inhibition: -15% (inactive)
[16]; at 100.0 µM
  growth inhibition: -22% (inactive)
